For 5 compounds, composite z-score and z-score results are on record in PubChem BioAssay.

Active and inactive are the calls of the source.

Assay [1] has as its system Plasmodium falciparum Sir2 (PF13_0152, Sir2A). The experiment in a line: pfSir2 binders on small-molecule microarrays, primary screen, biochemical, small-molecule microarray, 635 nm fluorescence (AID 1098).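 Also: score merges spot fluorescence intensity with its signal-to-noise ratio.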 To be noted: small-molecule microarray binding, fluorescence 635 nm; higher = more signal.
Assay [2] is described as follows: small-molecule microarray binders of probe aDKK1, primary screen, biochemical, biotinylated probe, 635/667 nm fluorescence (AID 1099).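 Also: score merges 667nm spot fluorescence with signal to noise across triplicate slides.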 To be noted: higher = more signal.
A short description of assay [3]: small-molecule microarray binders of probe aCHRDL2, primary screen, biochemical, biotinylated probe, 635/667 nm fluorescence (AID 1100). The following applies: higher = more signal.
Assay [4] is described as follows: splicing luciferase reporter signal modulators, primary screen, spliceosome inhibition project, cell-based, HEK293, splice +/- reporter (AID 1101).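 Also: HEK293 cells carrying a splicing-competent luciferase reporter gene; test concentration not given here.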 To be noted: luminescence, 24 h, higher = more signal, called active from +8 up or from −8 down. (A reporter such as luciferase makes a cellular process visible.)
Assay [5] addresses Fibroblast growth factor 10 (Homo sapiens) (UniProt O15520). Put plainly: FGF10 binders on small-molecule microarrays, primary screen, biochemical, small-molecule microarray, 635 nm fluorescence (AID 1102). To be noted: FGF10 binding, fluorescence 635 nm, higher = more signal.
The subject of assay [6] is glycogen synthase kinase-3 (GSK3A per assay name; protocol says GSK3B). The experiment in a line: GSK3 binders on small-molecule microarrays, primary screen, biochemical, small-molecule microarray, 635 nm fluorescence, GSK3A (AID 1103). Also: the record names both GSK3A and GSK3B. To be noted: small-molecule microarray binding, fluorescence 635 nm; higher = more signal.
For assay [7], the target named is Epidermal growth factor receptor (Homo sapiens) (UniProt P00533). Put plainly: EGFR binders on small-molecule microarrays, primary screen, biochemical, small-molecule microarray, 635 nm fluorescence (AID 1104).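 Also: score merges 667 nm emission intensity with spot signal to noise over triplicate slides.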 The following applies: EGFR binding, higher = more signal.
Epidermal growth factor receptor (Homo sapiens), sequence (P00533 whole entry, looked up): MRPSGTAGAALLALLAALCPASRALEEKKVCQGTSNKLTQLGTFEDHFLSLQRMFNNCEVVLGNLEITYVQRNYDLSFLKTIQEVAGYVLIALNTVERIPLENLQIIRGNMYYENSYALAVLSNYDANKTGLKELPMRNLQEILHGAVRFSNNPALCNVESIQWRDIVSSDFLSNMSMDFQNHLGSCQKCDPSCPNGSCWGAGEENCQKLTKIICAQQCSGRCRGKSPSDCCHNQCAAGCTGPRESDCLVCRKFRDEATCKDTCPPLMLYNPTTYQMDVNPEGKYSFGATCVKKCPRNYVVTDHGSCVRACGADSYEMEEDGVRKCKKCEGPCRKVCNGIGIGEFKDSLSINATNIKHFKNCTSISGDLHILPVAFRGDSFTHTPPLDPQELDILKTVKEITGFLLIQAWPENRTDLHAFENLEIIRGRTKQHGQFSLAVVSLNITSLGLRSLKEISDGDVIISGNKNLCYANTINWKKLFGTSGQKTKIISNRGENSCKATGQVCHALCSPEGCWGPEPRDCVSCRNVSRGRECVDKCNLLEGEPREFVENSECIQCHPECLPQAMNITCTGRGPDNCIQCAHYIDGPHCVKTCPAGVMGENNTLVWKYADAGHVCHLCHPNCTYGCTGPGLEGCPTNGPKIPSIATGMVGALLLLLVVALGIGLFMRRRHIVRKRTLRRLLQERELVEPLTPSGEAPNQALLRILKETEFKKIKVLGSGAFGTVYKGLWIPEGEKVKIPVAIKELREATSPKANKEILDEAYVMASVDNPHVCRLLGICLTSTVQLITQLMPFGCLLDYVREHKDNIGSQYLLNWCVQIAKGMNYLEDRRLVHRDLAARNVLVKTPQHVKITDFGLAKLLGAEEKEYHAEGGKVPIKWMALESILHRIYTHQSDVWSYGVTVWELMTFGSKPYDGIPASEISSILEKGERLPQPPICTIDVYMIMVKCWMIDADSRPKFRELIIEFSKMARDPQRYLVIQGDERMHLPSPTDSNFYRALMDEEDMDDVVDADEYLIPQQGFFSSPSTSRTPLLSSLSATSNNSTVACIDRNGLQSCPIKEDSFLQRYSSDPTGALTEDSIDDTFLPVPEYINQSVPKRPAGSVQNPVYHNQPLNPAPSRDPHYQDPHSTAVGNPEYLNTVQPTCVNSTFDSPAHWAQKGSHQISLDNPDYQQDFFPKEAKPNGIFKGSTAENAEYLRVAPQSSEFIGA
The target in assay [8] is Follistatin-related protein 3 (Homo sapiens) (UniProt O95633). The experiment in a line: FSTL3 binders on small-molecule microarrays, primary screen, biochemical, small-molecule microarray, 635 nm fluorescence (AID 1105).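 Also: score merges emission near 667 nm and signal to noise per printed spot across three slides.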 To be noted: FSTL3 binding, higher = more signal.
Follistatin-related protein 3 (Homo sapiens), sequence (O95633 whole entry, looked up): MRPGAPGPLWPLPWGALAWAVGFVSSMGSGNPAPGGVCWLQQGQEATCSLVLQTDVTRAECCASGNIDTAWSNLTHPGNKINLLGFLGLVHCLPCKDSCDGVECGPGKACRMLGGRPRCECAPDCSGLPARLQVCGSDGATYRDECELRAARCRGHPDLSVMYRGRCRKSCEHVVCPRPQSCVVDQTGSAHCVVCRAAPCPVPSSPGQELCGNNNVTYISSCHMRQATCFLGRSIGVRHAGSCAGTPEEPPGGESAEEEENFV
The target of assay [9] is Dickkopf-related protein 1 (Homo sapiens) (UniProt O94907). The experiment in a line: DKK1 binders on small-molecule microarrays, primary screen, biochemical, small-molecule microarray, 635 nm fluorescence scan (AID 1106).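 Also: score merges emission near 667 nm with signal to noise over three replicate slides.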 To be noted: DKK1 binding, higher = more signal.
Dickkopf-related protein 1 (Homo sapiens), sequence (O94907 whole entry, looked up): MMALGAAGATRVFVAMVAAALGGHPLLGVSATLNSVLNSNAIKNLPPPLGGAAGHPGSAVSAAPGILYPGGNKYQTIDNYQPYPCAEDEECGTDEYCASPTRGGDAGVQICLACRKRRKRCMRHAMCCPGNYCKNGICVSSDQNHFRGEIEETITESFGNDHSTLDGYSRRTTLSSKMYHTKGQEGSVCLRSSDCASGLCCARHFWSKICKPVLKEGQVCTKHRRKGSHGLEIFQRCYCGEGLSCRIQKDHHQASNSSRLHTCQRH
The test system of assay [10] is Inhibin beta A chain (activin A). Put plainly: INHBA (activin A) binders on microarrays, primary screen, biochemical, small-molecule microarray, 635 nm fluorescence scan (AID 1107).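 Also: mouse activin A protein probed at 4.33 µg/mL on printed slides; score merges bound-protein fluorescence near 667 nm with spot signal-to-noise.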 The following applies: small-molecule microarray binding, higher = more signal.
Assay [11] relates to Human papillomavirus type 1a protein E7 (residues 44-93). The experiment in a line: HPV1a E7 fragment binders on microarrays, primary screen, biochemical, small-molecule microarray, residues 44-93, 635 nm fluorescence (AID 1108).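 Also: E7 fragment applied at 1 µg/mL in TBST for 1 h at 4 C; score combines spot fluorescence with its signal to noise ratio.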 The following applies: small-molecule microarray binding, fluorescence 635 nm; higher = more signal.
The nature of assay [12]: modulators of HCV replicon luciferase signal, primary screen, HCV replication inhibitor project, Huh7 cells, luciferase reporter (AID 1109).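 Also: huh7 hepatoma cells harbouring a luciferase neomycin HCV replicon reporter; luciferase luminescence as measure of HCV replicon replication; test concentration not given here.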 The following applies: 48 h, higher = more signal.
The target of assay [13] is Left-right determination factor 2 (Homo sapiens) (UniProt O00292). The experiment in a line: LEFTY2 binders on small-molecule microarrays, primary screen, biochemical, small-molecule microarray, 635 nm fluorescence scan (AID 1110). To be noted: LEFTY2 binding, higher = more signal.
Left-right determination factor 2 (Homo sapiens), sequence (O00292 whole entry, looked up): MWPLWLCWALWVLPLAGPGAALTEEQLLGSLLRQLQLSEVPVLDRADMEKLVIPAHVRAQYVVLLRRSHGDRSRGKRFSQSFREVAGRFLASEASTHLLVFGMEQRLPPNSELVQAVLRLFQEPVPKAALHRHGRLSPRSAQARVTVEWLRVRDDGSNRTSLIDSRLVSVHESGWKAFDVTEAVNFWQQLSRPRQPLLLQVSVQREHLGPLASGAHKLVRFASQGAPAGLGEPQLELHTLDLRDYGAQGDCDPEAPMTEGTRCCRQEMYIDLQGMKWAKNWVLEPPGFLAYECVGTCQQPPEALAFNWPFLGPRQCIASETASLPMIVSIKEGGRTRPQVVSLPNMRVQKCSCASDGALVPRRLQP
Assay [14] has as its target Calmodulin-1 (Homo sapiens) (UniProt P0DP23). The experiment in a line: CALM1 binders on microarrays, EGTA buffer, profiling panel, biochemical, small-molecule microarray, Cy5-labelled CALM1 (AID 1111).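 Also: labelled calmodulin applied in Tris saline Tween buffer holding calcium plus EGTA and DTT.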 To be noted: Cy5-CALM1 binding fluorescence, higher = more signal.
Assay [15] has the same target. Put plainly: calcium-bound CALM1 binders on microarrays, profiling panel, artefact control for SMM control-protein annotation, biochemical, small-molecule microarray, Cy5-labelled CALM1, plus calcium (AID 1112).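 Also: score merges spot fluorescence with signal to noise from triplicate slides.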 To be noted: Cy5-CALM1 binding fluorescence, higher = more signal.
Assay [16] can be described thus: small-molecule microarray binders of probe aWnt5a, primary screen, biochemical, biotinylated probe, 635/667 nm fluorescence (AID 1113).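 Also: score merges 667 nm fluorescence intensity with signal-to-noise per printed feature.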 To be noted: higher = more signal.
The nature of assay [17]: small-molecule microarray binders of probe aShh, primary screen, biochemical, biotinylated probe, 635/667 nm fluorescence (AID 1114).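 Also: probe is biotin-labelled aShh protein from a stem cell growth factor screen; measures binding of labelled protein to compounds printed on the slide; score merges feature fluorescence at 667 nm with signal-to-noise.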 The following applies: higher = more signal.
Assay [18] in a line: small-molecule microarray binders of probe aNog, primary screen, biochemical, biotinylated probe, 635/667 nm fluorescence (AID 1115).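 Also: probe is biotinylated aNog protein used at 0.15 µg/mL for 1 h at 4 C; z-score combines 667 nm fluorescence of each spot with its signal to noise.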 To be noted: higher = more signal.
Assay [19] deals with Torsin-1A-interacting protein 1 (Homo sapiens) (UniProt Q5JTV8). The experiment in a line: LAP1 binders from COS7 cell lysate, primary screen, small-molecule microarray, 635/667 nm fluorescence (AID 1116). To be noted: COS7-hLAP1 lysate binding, 635 nm fluorescence, higher = more signal.
Torsin-1A-interacting protein 1 (Homo sapiens), sequence (Q5JTV8 whole entry, looked up): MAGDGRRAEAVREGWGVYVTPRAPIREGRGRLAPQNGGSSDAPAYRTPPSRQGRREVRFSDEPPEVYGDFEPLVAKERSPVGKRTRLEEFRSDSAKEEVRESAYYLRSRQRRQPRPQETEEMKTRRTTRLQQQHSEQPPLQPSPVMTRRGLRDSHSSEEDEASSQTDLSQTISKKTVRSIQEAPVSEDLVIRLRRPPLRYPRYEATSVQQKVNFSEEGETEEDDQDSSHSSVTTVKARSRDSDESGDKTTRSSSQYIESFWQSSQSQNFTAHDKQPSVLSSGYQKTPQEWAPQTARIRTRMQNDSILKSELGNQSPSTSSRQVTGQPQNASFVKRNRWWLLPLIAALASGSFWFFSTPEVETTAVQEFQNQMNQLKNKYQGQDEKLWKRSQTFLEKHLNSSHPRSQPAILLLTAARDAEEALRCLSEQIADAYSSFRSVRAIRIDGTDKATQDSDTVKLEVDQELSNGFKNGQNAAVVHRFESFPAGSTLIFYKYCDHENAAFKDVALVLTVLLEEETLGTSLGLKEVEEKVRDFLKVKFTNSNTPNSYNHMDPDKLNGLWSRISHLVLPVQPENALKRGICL
In assay [20] the target is Alpha-bungarotoxin (Bungarus multicinctus) (UniProt P60615). The experiment in a line: alpha-bungarotoxin binders on microarray, profiling panel, artefact control for SMM control protein annotation, biochemical, small-molecule microarray, Alexa647 label, 635/667 nm fluorescence (AID 1117). To be noted: alpha-BTX-A647 binding fluorescence, higher = more signal.
Alpha-bungarotoxin (Bungarus multicinctus), sequence (P60615 whole entry, looked up): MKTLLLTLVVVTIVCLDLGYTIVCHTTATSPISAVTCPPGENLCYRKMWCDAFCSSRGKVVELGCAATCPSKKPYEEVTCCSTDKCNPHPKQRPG

Fibroblast growth factor 10 (Homo sapiens), sequence (O15520 whole entry, looked up): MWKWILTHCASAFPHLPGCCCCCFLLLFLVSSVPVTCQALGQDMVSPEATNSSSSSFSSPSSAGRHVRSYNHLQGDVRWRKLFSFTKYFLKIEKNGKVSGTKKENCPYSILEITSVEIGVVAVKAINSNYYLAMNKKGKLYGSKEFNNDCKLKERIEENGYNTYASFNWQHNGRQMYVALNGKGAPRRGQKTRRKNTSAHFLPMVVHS

As to `COCCCNC(=O)[C@]1(Cc2ccccc2N=[N+]=[N-])N=C(c2ccc(OCCCO)cc2)O[C@@H]1c1ccccc1`, the composite z-score in assay [1] was 1.5; in assay [2], 1.23; in [3] it was 1.28; in [5] it was 0.612; in assay [6], 1.25; in assay [7], -0.137. Besides, the composite z-score in assay [8] was 0.597; in [9] it was -0.425; in assay [10], 0.97; in [11] it was 0.565; in assay [13], -0.263; in assay [14], 2.24. Besides, the composite z-score in [15] is 0.908; in assay [16], -0.118; in assay [17] it was 0.0638; in [18] it was -0.661; in assay [19] it was 1.69; in assay [20] it was 2.32. For the same compound, the results for the z-score in [4] and in assay [12] were 1.08 (inactive) and -1.69, respectively.
Consider `Cc1ccc(S[C@]2(C(=O)NCCN3CCOCC3)CC(=O)N(C(C)C)[C@@H]2c2ccc(CO)cc2I)cc1`, for which the composite z-score in assay [1] was 1.89; in assay [2] it was 0.713; in [3], 1.24; in assay [5], -0.477; in assay [6], -0.465; in assay [7] it was -1.19. Moreover, the composite z-score in [8] was -0.55; in assay [9], -0.908; in assay [10], 0.968; in assay [11], 0.89; in [13], -0.532; in [14], -1.17. The composite z-score in assay [15] is -0.693; in assay [16], -0.154; in assay [17] it was -0.138; in assay [18] it was -0.119; in assay [19] it was 0.974; in [20], -1.08. The z-score in [4] was -1.48 (inactive); in assay [12] it was -2.32.
Consider `COCCCNC(=O)[C@]1(Cc2ccccc2CN=[N+]=[N-])N=C(c2ccc(OCCCO)cc2)O[C@@H]1c1ccccc1N=[N+]=[N-]`, for which the composite z-score in assay [1] was found to be 0.427; in [2] it was 1.36; in assay [3], 1.38; in assay [5], 0.575; in assay [6] it was 0.672; in [7], 0.003. The composite z-score in [8] is 0.205; in assay [9], 0.0122; in assay [10], 1.4; in [11] it was 0.693; in assay [13], -0.581; in assay [14], 1.27. Besides, the composite z-score in assay [15] stood at 1.18; in [16] it was 0.133; in assay [17] it was 1.16; in assay [18], 0.467; in [19], 0.939; in assay [20] it was 2.35. The z-score in assay [4] was -0.486 (inactive); in assay [12], -2.06.
For `O=C/C=C/c1ccc(-c2ccccc2)cc1`, the composite z-score in assay [1] was -0.821; in [2], -0.241; in [3], 0.149; in [5] it was 0.141; in assay [6] it was -0.1; in assay [7], 0.005. Further, the composite z-score is 0.0445 in [8]; -0.14 in assay [9]; 1.1 in [10]; -1.06 in assay [11]; 0.435 in assay [13]; -0.501 in assay [14]. In addition, the composite z-score in [15] was -0.524; in assay [16], -0.129; in [17], -0.341; in [18] it was -0.739; in assay [19], -0.0833; in assay [20] it was 0.27. Further, the z-score in [4] is -1.04 (inactive); in assay [12] it was 0.861.
Take `CCCCCCCCCCC(O)C1C=CC2C(=O)N(C)C(=O)C2N1Nc1ccccc1` (stereo not given): the composite z-score is -1.02 in assay [1]; -0.0132 in assay [2]; 0.937 in assay [3]; -1.09 in assay [5]; -1.09 in assay [6]; -1.33 in [7]. Further, the composite z-score in [8] is -1.54; in assay [9] it was -1.22; in assay [10], 1.17; in assay [11] it was 0.164; in assay [13], -2.42; in assay [14], 0.194. Moreover, the composite z-score in assay [15] is 1.19; in assay [16], -0.252; in assay [17] it was -0.121; in [18], 0.101; in assay [19], 0.504; in [20], -0.868. Besides, the z-score is 0.953 (inactive) in assay [4] and -0.28 in assay [12].
